The target in assay [1] is Luciferin 4-monooxygenase (Photinus pyralis) (UniProt P08659). Kind of assay: Biochemical firefly luciferase enzyme assay for NPC (AID 624030). Note: nearly all actives have a fitted effect of over 70% in size. Note: potency is the fitted concentration of half-maximal effect. Put shortly:
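Direct inhibition of firefly luciferase enzyme (10 nM final, 50 mM Tris Acetate) assessed by luminescence within 5 minutes. Percent activity scaled between DMSO and PTC124 positive control, with concentration-effect curves classified by fit quality and response.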

Assay [2] concerns CP266. Nature of the assay: qHTS profiling for inhibitors of Plasmodium falciparum proliferation (AID 504749). Note: nearly all actives have a fitted effect of over 60% in size. The settings on record: P. falciparum in erythrocytes, SYBR Green DNA, 72 h; series mostly up to 28.7 µM. In short, it runs like this: (§1)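 Three-day growth assay of blood-stage parasites in erythrocytes (0.3% parasitemia, 2.5% hematocrit) at 37 C, 5% CO2, quantified by SYBR Green DNA staining after overnight detergent lysis.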

The subject of assay [3] is CP268. Described as above. The settings on record: P. falciparum in erythrocytes, SYBR Green DNA, 72 h; series mostly up to 28.7 µM. Put shortly: as §1
Assay [4] relates to CP269. Described as above. The settings on record: P. falciparum in erythrocytes, SYBR Green DNA, 72 h; series mostly up to 28.7 µM. In short, it runs like this:
as §1

The test system of assay [5] is CP297. The description is as above. The settings on record: P. falciparum in erythrocytes, SYBR Green DNA, 72 h; series mostly up to 28.7 µM. In short, it runs like this: as §1
Assay [6] has as its system CP305. The assay is described as above. The following applies: P. falciparum in erythrocytes, SYBR Green DNA, 72 h; series mostly up to 28.7 µM. Put shortly: as §1
In assay [7] the test system is CP325. The assay is described as above. The following applies: P. falciparum in erythrocytes, SYBR Green DNA, 72 h; series mostly up to 28.7 µM. Put shortly: as §1
The test system of assay [8] is CP329. The assay is described as above. The settings on record: P. falciparum in erythrocytes, SYBR Green DNA, 72 h; series mostly up to 28.7 µM. In short, it runs like this:
as §1

The test system of assay [9] is CP335. The assay is described as above. The settings on record: P. falciparum in erythrocytes, SYBR Green DNA, 72 h; series mostly up to 28.7 µM. In short, it runs like this: as §1
The test system of assay [10] is DIV14. The description is as above. The settings on record: P. falciparum in erythrocytes, SYBR Green DNA, 72 h; series mostly up to 28.7 µM. In short, it runs like this:
as §1

Assay [11] deals with ECU. Described as above. The following applies: P. falciparum in erythrocytes, SYBR Green DNA, 72 h; series mostly up to 28.7 µM. In short, it runs like this:
as §1

Assay [12] concerns GB4. Described as above. The following applies: P. falciparum in erythrocytes, SYBR Green DNA, 72 h; series mostly up to 28.7 µM. Put shortly:
as §1

The subject of assay [13] is JCK. Described as above. The settings on record: P. falciparum in erythrocytes, SYBR Green DNA, 72 h; series mostly up to 28.7 µM. In short, it runs like this:
as §1

For assay [14], the system named is P93_24. Described as above. The following applies: P. falciparum in erythrocytes, SYBR Green DNA, 72 h; series mostly up to 28.7 µM. In short, it runs like this: as §1
In assay [15] the test system is PAD. The assay is described as above. The following applies: P. falciparum in erythrocytes, SYBR Green DNA, 72 h; series mostly up to 28.7 µM. In short, it runs like this: as §1
For assay [16], the system named is PC15. The assay is described as above. The following applies: P. falciparum in erythrocytes, SYBR Green DNA, 72 h; series mostly up to 28.7 µM. Put shortly:
as §1

For assay [17], the system named is PC26. Described as above. The settings on record: P. falciparum in erythrocytes, SYBR Green DNA, 72 h; series mostly up to 28.7 µM. Put shortly: as §1
The subject of assay [18] is PC49. The assay is described as above. The following applies: P. falciparum in erythrocytes, SYBR Green DNA, 72 h; series mostly up to 28.7 µM. In short, it runs like this:
as §1

The subject of assay [19] is TAB109. The description is as above. The settings on record: P. falciparum in erythrocytes, SYBR Green DNA, 72 h; series mostly up to 28.7 µM. In short, it runs like this: as §1
The subject of assay [20] is TAB113. The assay is described as above. The settings on record: P. falciparum in erythrocytes, SYBR Green DNA, 72 h; series mostly up to 28.7 µM. Put shortly: as §1

Inconclusive results are not listed. The source made the active and inactive calls. Calls come from the whole dose curve; as a rule, active = well fitted inhibition curve with a large enough effect; inconclusive = small, poorly fitted or top-dose-only effect; inactive = flat fitted curve, though single readings scatter.

Luciferin 4-monooxygenase (Photinus pyralis), sequence (P08659 whole entry, looked up): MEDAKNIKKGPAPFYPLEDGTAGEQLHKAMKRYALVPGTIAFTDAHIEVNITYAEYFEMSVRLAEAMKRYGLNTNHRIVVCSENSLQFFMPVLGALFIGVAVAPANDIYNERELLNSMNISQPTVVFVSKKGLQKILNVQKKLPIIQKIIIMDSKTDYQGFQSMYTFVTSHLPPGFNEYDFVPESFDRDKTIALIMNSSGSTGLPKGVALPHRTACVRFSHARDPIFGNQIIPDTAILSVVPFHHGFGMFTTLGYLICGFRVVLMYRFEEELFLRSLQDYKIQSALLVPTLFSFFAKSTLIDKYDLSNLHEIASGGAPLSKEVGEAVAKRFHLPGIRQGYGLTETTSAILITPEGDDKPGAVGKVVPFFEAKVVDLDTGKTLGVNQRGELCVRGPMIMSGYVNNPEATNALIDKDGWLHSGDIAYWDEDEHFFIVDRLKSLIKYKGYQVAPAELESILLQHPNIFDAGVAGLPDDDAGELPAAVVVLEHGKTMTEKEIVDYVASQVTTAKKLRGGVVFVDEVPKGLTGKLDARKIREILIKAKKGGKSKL

Regarding `CC1CCC(C(C)C)C(O)C1` (stereo not given), the Potency entry in assay [1], in assay [2], in [3], in assay [4], in assay [5] and in [6] was “inactive” throughout. Besides, the Potency entry in assay [7], in assay [8], in assay [9], in assay [10], in assay [11] and in assay [12] was “inactive” in each case. Moreover, the Potency result in [13], in assay [14], in assay [15], in assay [16], in [17] and in [18] was “inactive” throughout. The Potency result in assay [19] and in assay [20] was “inactive” each time.
As for `O=c1ccn(C2OC(COP(=O)(O)OC3C(CO)OC(n4ccc(=O)[nH]c4=O)C3O)C(O)C2O)c(=O)[nH]1` (stereo not given), the Potency result in [1], in assay [2], in assay [3], in [4], in [5] and in assay [6] was “inactive” in each case. Also, the Potency entry in [7], in [8], in assay [9], in assay [10], in assay [11] and in [12] was “inactive” throughout. The Potency result in assay [13], in assay [14], in [15], in [16], in [17] and in assay [18] was “inactive” throughout. Besides, the Potency result in [19] and in assay [20] was “inactive” throughout.
`CC(=O)NC[C@@H]1CN(c2ccc(N3CCOCC3)c(F)c2)C(=O)O1`: the Potency result in assay [1], in assay [2], in assay [3], in assay [4], in assay [5] and in [6] was “inactive” in each case. Besides, the Potency result in assay [7], in [8], in [9], in assay [10], in [11] and in [12] was “inactive” in each case. Moreover, the Potency entry in [13], in assay [14], in assay [15], in [16], in [17] and in assay [18] was “inactive” each time. The Potency entry in assay [19] and in assay [20] was “inactive” in each case.
Turning to `CC(O)C(N)C(=O)O` (stereo not given), the Potency entry in assay [1], in assay [2], in [3], in assay [4], in assay [5] and in [6] was “inactive” in each case. Moreover, the Potency result in assay [7], in assay [8], in assay [9], in assay [10], in assay [11] and in assay [12] was “inactive” in each case. Besides, the Potency entry in assay [13], in [14], in [15], in assay [16], in assay [17] and in [18] was “inactive” in each case. Besides, the Potency entry in assay [19] and in [20] was “inactive” throughout.
Consider `CCCCCCCCCCCCCCCC(=O)OCC(COP(=O)(O)OCC[N+](C)(C)C)OC(=O)CCCCCCCCCCCCCCC` (stereo not given), for which the Potency entry in [1], in assay [2], in assay [3], in assay [4], in [5] and in assay [6] was “inactive” each time. The Potency result in assay [7], in assay [8], in assay [9], in assay [10], in assay [11] and in assay [12] was “inactive” throughout. Besides, the Potency entry in [13], in assay [14], in assay [15], in assay [16], in assay [17] and in assay [18] was “inactive” each time. Moreover, the Potency result in assay [19] and in assay [20] was “inactive” in each case.
For `C[C@]12CC[C@@H]3c4ccc(O)cc4CC[C@H]3[C@@H]1C[C@H](O)C2O` (stereo not given in full), the Potency entry in assay [1], in [2], in assay [3], in assay [4], in assay [5] and in [6] was “inactive” in each case. In addition, the Potency result in [7], in assay [8], in [9], in assay [10], in assay [11] and in assay [12] was “inactive” each time. For the same compound, the Potency entry in [13], in [14], in assay [15], in [16], in assay [17] and in assay [18] was “inactive” throughout. The Potency entry in assay [19] and in assay [20] was “inactive” each time.
Consider `CNC1C(O)C(OC2C(N)CC(N)C(OC3OC(CN)=CCC3N)C2O)OCC1(C)O` (stereo not given), for which the Potency result in assay [1], in assay [2], in assay [3], in assay [4], in assay [5] and in assay [6] was “inactive” each time. The Potency result in assay [7], in assay [8], in assay [9], in [10], in assay [11] and in assay [12] was “inactive” throughout. Also, the Potency entry in assay [13], in assay [14], in [15], in assay [16], in assay [17] and in [18] was “inactive” throughout. For the same compound, the Potency result in assay [19] and in assay [20] was “inactive” throughout.
As for `C=CCn1c(=O)n(C2OC(CO)C(O)C2O)c2nc(N)[nH]c(=O)c21` (stereo not given), the Potency entry in [1], in [2], in assay [3], in assay [4], in assay [5] and in [6] was “inactive” throughout. In addition, the Potency result in [7], in [8], in assay [9], in [10], in [11] and in assay [12] was “inactive” in each case. In addition, the Potency result in assay [13], in assay [14], in assay [15], in assay [16], in assay [17] and in assay [18] was “inactive” throughout. Further, the Potency entry in [19] and in assay [20] was “inactive” each time.
`Cc1cn([C@H]2CC(F)[C@@H](CO)O2)c(=O)[nH]c1=O` (stereo not given in full): the Potency entry in [1], in assay [2], in assay [3], in [4], in assay [5] and in [6] was “inactive” throughout. Besides, the Potency result in assay [7], in [8], in assay [9], in [10], in assay [11] and in assay [12] was “inactive” each time. Besides, the Potency entry in assay [13], in assay [14], in assay [15], in [16], in assay [17] and in [18] was “inactive” in each case. Further, the Potency entry in assay [19] and in assay [20] was “inactive” throughout.
`O=C1[C@@H]2C[C@@H]3C[C@H]1C[C@@](O)(C3)C2`: the Potency entry in assay [1], in assay [2], in assay [3], in assay [4], in assay [5] and in [6] was “inactive” each time. Moreover, the Potency result in assay [7], in assay [8], in assay [9], in [10], in assay [11] and in assay [12] was “inactive” throughout. The Potency entry in assay [13], in assay [14], in assay [15], in assay [16], in assay [17] and in assay [18] was “inactive” throughout. Also, the Potency result in assay [19] and in assay [20] was “inactive” each time.
On to `CC1(C)SC2C(NC(=O)C(C(=O)O)c3ccccc3)C(=O)N2C1C(=O)O` (stereo not given), for which the Potency result in assay [1], in [2], in assay [3], in [4], in [5] and in [6] was “inactive” each time. In addition, the Potency entry in assay [7], in assay [8], in [9], in assay [10], in assay [11] and in assay [12] was “inactive” in each case. Further, the Potency entry in [13], in assay [14], in assay [15], in [16], in assay [17] and in [18] was “inactive” throughout. The Potency result in assay [19] and in assay [20] was “inactive” each time.
As to `OCC1O[C@H](O[C@H]2C(O)C(O)C(O)O[C@@H]2CO)C(O)C(O)C1O` (stereo not given in full), the Potency entry in assay [1], in [2], in assay [3], in assay [4], in assay [5] and in assay [6] was “inactive” in each case. In addition, the Potency entry in [7], in assay [8], in assay [9], in assay [10], in assay [11] and in assay [12] was “inactive” each time. Moreover, the Potency result in assay [13], in assay [14], in assay [15], in [16], in assay [17] and in assay [18] was “inactive” throughout. Further, the Potency entry in [19] and in assay [20] was “inactive” each time.
Consider `Cc1ccc(Nc2ncccc2C(=O)O)cc1C`, for which the Potency in [1] is 11.4 µM (active). Moreover, the Potency entry in assay [2], in assay [3], in assay [4], in assay [5], in assay [6] and in assay [7] was “inactive” throughout. Also, the Potency result in assay [8], in assay [9], in [10], in assay [11], in assay [12] and in assay [13] was “inactive” each time. For the same compound, the Potency entry in assay [14], in assay [15], in [16], in [17], in [18] and in assay [19] was “inactive” each time. Also, the Potency result in assay [20] is “inactive”.

The values above are taken from PubChem BioAssay (NCATS).
